The values below come from ChEMBL document CHEMBL4513216, “Probing the Open Global Health Chemical Diversity Library for Multistage-Active Starting Points for Next-Generation Antimalarials” (ACS Infect Dis, 2020).

The campaign covered roughly 68,000 compounds. About 2,700 (4%) showed an effect of 50% or more. This is one part of a sample in which strong results are shown more often than they occur.

The test has as its system Plasmodium berghei. In words: Screen against P. berghei liver stage (PbLuc), transformed with Luciferase, at 2uM. Type of test: functional, HepG2. The note with it: tested at 2 uM.
Turning to `O=C(c1cc2c(s1)CCC2)N1CCCC1Cn1cccn1` (stereo unspecified), the INHIBITION is on record as 17.39%.

On to `O=C(CC1COCCN1)N1CCCN(C2Cc3ccccc3C2)CC1` (stereo unspecified), for which the INHIBITION was 46.02%.

In the case of `CC(C)(C)n1ncc(NCCc2ccccc2C(F)(F)F)c(Cl)c1=O`, the INHIBITION was found to be -59.58%. For `Cc1ccccc1CN(CCN(C)C)Cc1ccc(O)c(C(=O)O)c1`, the INHIBITION was 56.76%. Turning to `Cc1cc2c(N)nc(=O)n(CC(=O)Nc3cccc(Cl)c3)c2s1`, the INHIBITION is reported as 6.05%.

In the case of `O=C(N[C@@H]1CN(Cc2ccccc2)C[C@@H]2CCCO[C@@H]21)C1CC1`, the INHIBITION is reported as 50.9%. Turning to `COCCN1C[C@@H](C)[C@@]2(COCCN(C(=O)c3cccs3)C2)C1`, the INHIBITION was -3.19%.

In the case of `Cc1cc(C)nc(NC2CCOC3(CCCC3)C2)n1` (stereo unspecified), the INHIBITION was 10.23%. Next, `COCC(=O)N[C@H]1C[C@@H](Cc2cc(CN3CCOCC3)on2)C1(C)C`: 19.39%. Next, `CC(C)CNC(=O)CCN1C(=O)CCc2cc(F)ccc21`: 55.39%; `Cc1ccc(C(=O)NCCNC(=O)c2cncnc2C)cc1F`: -9.98%; `Cc1cc(CC(=O)N2CCN(CC3CC3)[C@@H]3CS(=O)(=O)C[C@@H]32)ccc1F`: -10.66%. Next, `CCCN1CCN(Cc2cccc(OC(C)C)c2)[C@H]2CS(=O)(=O)C[C@H]21`: 5.86%; `CC(C)(C)OC(=O)N1CC(CC(=O)NCc2ccsc2)C1`: 2.9%; `COc1ccc(C(CC(=O)O)NC(=O)CCc2cccs2)cc1OC` (stereo unspecified): 36.38%. With `CCN(Cc1ccco1)C(=O)NCc1nnc2n1CCC2`, the INHIBITION was 11.78%. As for `COc1ccc(-c2nc(C#N)c(N(C)C)o2)cc1S(=O)(=O)N(C)C`, the INHIBITION is recorded as -36.29%. Next, `O=c1c(S(=O)(=O)N2CCCCC2)cccn1Cc1ccccc1Cl`: -10.16%. Next, `COC(=O)c1cc(C(=O)N2CCN(C)CC2)n(-c2ccccc2)n1`: 15.4%; `CN(Cc1noc(C2CC2)n1)C1CCN(Cc2nnc(C3CC3)o2)C1` (stereo unspecified): 51.19%; `Cc1noc(C)c1CCC(=O)N1CCCCC1CNS(C)(=O)=O` (stereo unspecified): -3.46%. As for `O=C(CCC1CCCO1)NCc1ccc(Br)cc1F` (stereo unspecified), the INHIBITION is given as 1.52%.

As for `CN(C)CCN1C2(CCN(Cc3nccs3)C2)c2ccccc2S1(=O)=O` (stereo unspecified), the INHIBITION was 31.25%. Consider `COCC1CC2(CCN(C(=O)c3oc4ccccc4c3C)CC2)CO1` (stereo unspecified), for which the INHIBITION was 5.15%.

Consider `Cc1ccc(C(=O)N2CCC[C@@H]2Cn2nnc3c(O)nc(C)nc32)cc1`, for which the INHIBITION is reported as -15.93%. As to `COc1ccnc(NC2CCN(CC(=O)N3CCCC3)CC2)n1`, the INHIBITION was 72.05%.

With `COCc1cc(N2CCc3onc(-c4cccc(OC)c4)c3C2)ncn1`, the INHIBITION is reported as 5.28%. Next, `O=C(Cc1ccc2c(c1)OCC2)Nc1nc[nH]n1`: 8.14%; `Cn1cc(C(=O)Nc2cccc(CCN3CCCC3)c2)ccc1=O`: -51.94%. Next, `c1cnc(-c2noc(C3CN(Cc4ccc5c(c4)CCO5)C3)n2)nc1`: -17.26%. On to `c1cn2c(n1)CN(C1CCOCC1)CC(CN1CCCC1)C2` (stereo unspecified), for which the INHIBITION is reported as 29.95%. Next, `COC(=O)c1ccc(S(=O)(=O)N2CCCn3ncnc32)s1`: 59.68%. Next, `COCCNc1c(-c2ccc(C)cc2)c(=O)c1=O`: -21.29%. As to `Cc1cnn(CCC(=O)N2CCCN(c3ncccc3C#N)CC2)c1`, the INHIBITION is -2.7%. Next, `CC(C)CNC(=O)CNc1c(NCc2ccco2)c(=O)c1=O`: 10.93%; `Cn1c2c(ccc1=O)CC(Nc1ncc(F)cn1)CC2` (stereo unspecified): 6.22%. Regarding `CC(=O)N1CCN(C(=O)CN2CCc3c(ncn3C3CC3)C2)CC1`, the INHIBITION was 37.52%. Next, `Cc1nn(C)c(Oc2ccc(Cl)cc2)c1CN1CC[C@H](CO)[C@@H](O)C1`: 43.44%; `C=C(C)COc1cccc(C(=O)N(CC)Cc2noc(C)n2)c1`: 76.82%; `Cc1ccc(OCCN(C)Cc2nc3c(cnn3C)c(=O)[nH]2)cc1`: 78.42%.

`CCn1nc(C)c(C(C)NC(=O)c2cnc(N(C)C)nc2C)c1C` (stereo unspecified): the INHIBITION was -12.22%.

On to `CC(c1ccc(-c2cnc(N)nc2)cc1)N1CCOCC1` (stereo unspecified), for which the INHIBITION stood at 41.78%. Next, `O=c1n(CC2CC2)nc(C2CCNCC2)n1Cc1ccccc1`: 51.19%.

Consider `O=S(=O)(NC1CCC12CCN(CC1CCOCC1)CC2)c1ccccc1` (stereo unspecified), for which the INHIBITION is 51.36%. As to `CCCOc1ncccc1CNc1nnc(C)c(C)c1C#N`, the INHIBITION is listed as 42.12%.

Take `O=C(OC1CCC1)c1ncccc1OCC(F)(F)F`: the INHIBITION is listed as 21.72%.

Consider `COc1cc(Cl)ccc1CNC(=O)N(C)C(C)CS(C)(=O)=O` (stereo unspecified), for which the INHIBITION stood at -22.82%. As for `COCC(=O)N1CCC(c2cc(-c3ccc(OC)cc3)n[nH]2)C1` (stereo unspecified), the INHIBITION came out at -0.64%. On to `COc1cccc2cc(CNC(=O)N3CCC(N4CCCC4)C3)oc12` (stereo unspecified), for which the INHIBITION was 25.35%. For `CCN(CC)Cc1ccc(C(=O)N2CCN(CC(C)O)CC2)o1` (stereo unspecified), the INHIBITION is 21.12%. For the compound `CN1Cc2c(C(=O)Nc3cccnc3)ncn2-c2ccccc2S1(=O)=O`, the INHIBITION turned out to be 8.85%. For `COC(C)C(=O)NS(=O)(=O)c1ccc(F)c(C(F)(F)F)c1` (stereo unspecified), the INHIBITION is 35.7%. Next, `[O-][S+](CCN1CCc2[nH]nc(C(F)(F)F)c2C1)c1ccccc1` (stereo unspecified): -62.71%; `Cc1nnc2n1CCN(C(=O)CN1C(=O)CSc3ccccc31)C2`: -14.79%; `CC1(C)Cc2nc(C(C)(C)C)ncc2C(NC(=O)CN)C1` (stereo unspecified): 21.28%. As for `Cc1nnc(SC2CCN(c3sccc3C#N)C2=O)[nH]1` (stereo unspecified), the INHIBITION amounted to 6%.

Turning to `COC(=O)c1cnc2c(c(C)nn2C)c1OC`, the INHIBITION is recorded as -8.44%. As for `CCN1C(=O)CCCC12CCCN(C(=O)c1ccoc1C)C2` (stereo unspecified), the INHIBITION is 50.17%.

With `Cc1nnc(CN(Cc2ccc(Cl)c(Cl)c2)C(C)C)o1`, the INHIBITION was found to be 55.36%. For `CN(C)CC1CSCCCN1C(=O)c1ccc(-n2cccc2)cc1` (stereo unspecified), the INHIBITION turned out to be 15.49%. Next, `CN1CC2(CCN(Cc3ncc[nH]3)CC2)CC1=O`: 73.62%. Next, `O[C@@H]1C[C@@H](c2nc(-c3ccc(OC(F)(F)F)cc3)no2)N(CC2CC2)C1`: 13.92%. In the case of `CC1(C)[C@@H]2CC=C(CN3CCCn4nc(C(=O)NCCO)cc4C3)[C@H]1C2`, the INHIBITION is 53.17%. As to `CCCN(C(=O)c1cc2c([nH]c1=O)CCCC2=O)C1CCCCC1`, the INHIBITION is on record as 22%. Take `Cc1ccc2c(ccn2CCC(=O)O)c1`: the INHIBITION came to -7.01%. Next, `CN1CCN(Cc2cnc(S(=O)(=O)CC3CC3)n2CC2CCCO2)CC1` (stereo unspecified): 1.8%.
